# Test results as given in the supplement of paper PMC8728848.
# This excerpt belongs to a sample that is enriched for the strongest signals.
# B1: B936 (Bifidobacterium sp) (protein)
# chain: MKNWKKAIALVASAAALVSVAACGPSNAGGSSDSGKKTVGFVAVGPEGGFRTANEKDIQKAFEDAGFDLTYSPTQNNDQQKQIQAFNKFVNDEVDAIILSSTEDSGWDDSLKKAAEAEIPVFTVDRNVDVKDAEAKKAIVAHIGPSNVWCGEQAAEFVNKNFPDGANGFILEGPAGLSVVKDRGTGWGNKVASNVKVLESQSANWSTDEAKTVTAGLLDKYKSDNPQFIFAQNDEMGLGAAQAVDAAGLKGKVKIITIDGTKNALQALVDGDLSYVIEYNPIFGKETAQAVKDYLDGKTVEKDIEIESKTFDAASAKEALDNNTRAY
# Assays:
# Experiment in all cases: glycan array binding signal (z-score within array); higher = stronger binding
# Conditions in all cases: glycan notation: IUPAC condensed, linker removed
# [1] = molecular target: Fuc(a1-2)Gal(b1-4)GlcNAc(b1-3)[Fuc(a1-3)[Gal(b1-4)]GlcNAc(b1-6)]Gal(b1-4)Glc
# How it was run: (§1)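 Glycan array data were curated from 3228 arrays in the Consortium for Functional Glycomics database and kept only where the protein sequence was available. Glycan names were converted to IUPAC-condensed notation, and columns mapping to the same glycan were averaged. The binding signal is a within-array Z-score, averaged across arrays of the same protein sequence at different concentrations or buffers and across linkers. Negative Z-scores can be read as non-binding.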
# [2] = molecular target: Fuc(a1-2)Gal(b1-4)[Fuc(a1-3)]GlcNAc(b1-2)[Fuc(a1-2)Gal(b1-4)[Fuc(a1-3)]GlcNAc(b1-4)]Man(a1-3)[Fuc(a1-2)Gal(b1-4)[Fuc(a1-3)]GlcNAc(b1-2)Man(a1-6)]Man(b1-4)GlcNAc(b1-4)GlcNAc
# How it was run: as §1
# [3] = molecular target: Fuc(a1-2)[Gal(a1-3)]Gal(b1-4)GlcNAc(b1-3)[Fuc(a1-2)[Gal(a1-3)]Gal(b1-4)GlcNAc(b1-6)]GalNAc
# How it was run: as §1
# [4] = molecular target: Fuc(a1-2)[Gal(a1-3)]Gal(b1-4)[Fuc(a1-3)]GlcNAc(b1-3)GalNAc
# How it was run: as §1
# [5] = molecular target: Fuc(a1-2)[GalNAc(a1-3)]Gal(b1-3)GlcNAc(b1-6)GalNAc
# How it was run: as §1
# [6] = molecular target: Fuc(a1-2)[GalNAc(a1-3)]Gal(b1-4)[Fuc(a1-3)]GlcNAc(b1-3)GalNAc
# How it was run: as §1
# [7] = molecular target: Fuc(a1-3)[Gal(b1-4)]GlcNAc(b1-2)Man(a1-3)[Fuc(a1-3)[Gal(b1-4)]GlcNAc(b1-2)Man(a1-6)]Man(b1-4)GlcNAc(b1-4)[Fuc(a1-6)]GlcNAc
# How it was run: as §1
# [8] = molecular target: Fuc(a1-3)[Gal(b1-4)]GlcNAc(b1-3)Gal(b1-4)[Fuc(a1-3)]GlcNAc
# How it was run: as §1
# [9] = molecular target: Fuc(a1-3)[Gal(b1-4)]GlcNAc(b1-6)[Gal(b1-3)GlcNAc(b1-3)]Gal(b1-4)Glc
# How it was run: as §1
# [10] = molecular target: Fuc(a1-3)[Gal3S(b1-4)]GlcNAc6S
# How it was run: as §1
# [11] = molecular target: Fuc(a1-3)[GalNAc(b1-4)]GlcNAc6S
# How it was run: as §1
# [12] = molecular target: Gal(a1-3)Gal(b1-3)GlcNAc(b1-2)Man(a1-3)[Gal(a1-3)Gal(b1-3)GlcNAc(b1-2)Man(a1-6)]Man(b1-4)GlcNAc(b1-4)GlcNAc
# How it was run: as §1
# [13] = molecular target: Gal(a1-3)Gal(b1-3)[Fuc(a1-4)]GlcNAc(b1-2)Man(a1-3)[Gal(a1-3)Gal(b1-3)[Fuc(a1-4)]GlcNAc(b1-2)Man(a1-6)]Man(b1-4)GlcNAc(b1-4)GlcNAc
# How it was run: as §1
# Gal(a1-3)Gal(b1-4)GlcNAc = molecular target: Gal(a1-3)Gal(b1-4)GlcNAc
# How it was run: as §1
# [14] = molecular target: Gal(a1-4)Gal(b1-4)GlcNAc(b1-2)Man(a1-3)[Gal(a1-4)Gal(b1-4)GlcNAc(b1-2)Man(a1-6)]Man(b1-4)GlcNAc(b1-4)GlcNAc
# How it was run: as §1
# Gal(b1-3)Gal(b1-4)GlcNAc = molecular target: Gal(b1-3)Gal(b1-4)GlcNAc
# How it was run: as §1
# Gal(b1-3)GalNAc = molecular target: Gal(b1-3)GalNAc
# How it was run: as §1
# [15] = molecular target: Gal(b1-3)GlcNAc(b1-3)Gal(b1-4)Glc
# How it was run: as §1
# [16] = molecular target: Gal(b1-3)GlcNAc(b1-3)Gal(b1-4)GlcNAc
# How it was run: as §1
# [17] = molecular target: Gal(b1-3)[Fuc(a1-4)]GlcNAc(b1-2)Man
# How it was run: as §1
# [18] = molecular target: Gal(b1-3)[Fuc(a1-4)]GlcNAc(b1-3)Gal(b1-3)[Fuc(a1-4)]GlcNAc
# How it was run: as §1
# [19] = molecular target: Gal(b1-3)[Fuc(a1-4)]GlcNAc(b1-6)GalNAc
# How it was run: as §1
# [20] = molecular target: Gal(b1-4)GlcNAc(b1-2)[Gal(b1-4)GlcNAc(b1-4)]Man(a1-3)[Gal(b1-4)GlcNAc(b1-2)Man(a1-6)]Man(b1-4)GlcNAc(b1-4)GlcNAc
# How it was run: as §1
# [21] = molecular target: Gal(b1-4)GlcNAc(b1-2)[Gal(b1-4)GlcNAc(b1-6)]Man(a1-6)[GlcNAc(b1-4)][Gal(b1-4)GlcNAc(b1-2)Man(a1-3)]Man(b1-4)GlcNAc(b1-4)GlcNAc
# How it was run: as §1
# [22] = molecular target: Gal(b1-4)GlcNAc(b1-3)Gal(b1-4)Glc
# How it was run: as §1
# [23] = molecular target: Gal(b1-4)GlcNAc(b1-6)[Gal(b1-3)]GalNAc
# How it was run: as §1
# Gal3S(b1-3)GlcNAc = molecular target: Gal3S(b1-3)GlcNAc
# How it was run: as §1
# Gal6S(b1-4)GlcNAc6S = molecular target: Gal6S(b1-4)GlcNAc6S
# How it was run: as §1
# [24] = molecular target: GalNAc(b1-4)GlcNAc(b1-2)Man(a1-3)[GalNAc(b1-4)GlcNAc(b1-2)Man(a1-6)]Man(b1-4)GlcNAc(b1-4)GlcNAc
# How it was run: as §1
# GlcA(b1-3)Gal = molecular target: GlcA(b1-3)Gal
# How it was run: as §1
# [25] = molecular target: GlcNAc(a1-3)Gal(b1-4)GlcNAc
# How it was run: as §1
# [26] = molecular target: GlcNAc(b1-3)Gal(b1-4)GlcNAc(b1-3)Gal(b1-4)GlcNAc(b1-2)Man(a1-3)[GlcNAc(b1-3)Gal(b1-4)GlcNAc(b1-3)Gal(b1-4)GlcNAc(b1-2)Man(a1-6)]Man(b1-4)GlcNAc(b1-4)GlcNAc
# How it was run: as §1
# [27] = molecular target: GlcNAc(b1-3)Gal(b1-4)GlcNAc(b1-3)Gal(b1-4)GlcNAc(b1-3)Gal(b1-4)GlcNAc(b1-3)Gal(b1-4)GlcNAc(b1-2)Man(a1-3)[GlcNAc(b1-3)Gal(b1-4)GlcNAc(b1-3)Gal(b1-4)GlcNAc(b1-3)Gal(b1-4)GlcNAc(b1-3)Gal(b1-4)GlcNAc(b1-2)Man(a1-6)]Man(b1-4)GlcNAc(b1-4)GlcNAc
# How it was run: as §1
# [28] = molecular target: GlcNAc(b1-3)Gal(b1-4)GlcNAc(b1-3)GalNAc
# How it was run: as §1
# [29] = molecular target: GlcNAc(b1-6)Gal(b1-4)GlcNAc
# How it was run: as §1
# Man(a1-3)[Man(a1-6)]Man = molecular target: Man(a1-3)[Man(a1-6)]Man
# How it was run: as §1
# [30] = molecular target: Neu5Ac(a2-3)Gal(b1-3)GlcNAc(b1-2)Man
# How it was run: as §1
# [31] = molecular target: Neu5Ac(a2-3)Gal(b1-3)[Fuc(a1-4)]GlcNAc(b1-3)Gal(b1-4)[Fuc(a1-3)]GlcNAc
# How it was run: as §1
# [32] = molecular target: Neu5Ac(a2-3)Gal(b1-4)GlcNAc(b1-2)[Neu5Ac(a2-3)Gal(b1-4)GlcNAc(b1-4)]Man(a1-3)[GlcNAc(b1-4)][Neu5Ac(a2-3)Gal(b1-4)GlcNAc(b1-2)[Neu5Ac(a2-3)Gal(b1-4)GlcNAc(b1-6)]Man(a1-6)]Man(b1-4)GlcNAc(b1-4)GlcNAc
# How it was run: as §1
# [33] = molecular target: Neu5Ac(a2-3)Gal(b1-4)GlcNAc(b1-2)[Neu5Ac(a2-3)Gal(b1-4)GlcNAc(b1-4)]Man(a1-3)[GlcNAc(b1-4)][Neu5Ac(a2-3)Gal(b1-4)GlcNAc(b1-4)Man(a1-6)]Man(b1-4)GlcNAc(b1-4)GlcNAc
# How it was run: as §1
# [34] = molecular target: Neu5Ac(a2-6)Gal(b1-4)GlcNAc(b1-2)Man(a1-6)Man(b1-4)GlcNAc(b1-4)GlcNAc
# How it was run: as §1
# [35] = molecular target: Neu5Ac(a2-6)Gal(b1-4)GlcNAc(b1-2)Man(a1-6)[Gal(b1-4)GlcNAc(b1-2)Man(a1-3)]Man(b1-4)GlcNAc(b1-4)GlcNAc
# How it was run: as §1
# [36] = molecular target: Neu5Ac(a2-6)Gal(b1-4)GlcNAc(b1-3)GalNAc
# How it was run: as §1
# [37] = molecular target: Neu5Ac(a2-8)Neu5Ac(a2-3)[GalNAc(b1-4)]Gal(b1-4)Glc
# How it was run: as §1
# [38] = molecular target: Neu5Ac9Ac(a2-3)Gal(b1-3)GlcNAc
# How it was run: as §1
# [39] = molecular target: Neu5Gc(a2-3)Gal(b1-3)[Fuc(a1-4)]GlcNAc
# How it was run: as §1
# [40] = molecular target: Neu5Gc(a2-3)Gal(b1-4)[Fuc(a1-3)]GlcNAc
# How it was run: as §1
binder,measurement,setting,value
B1,glycan array binding signal (z-score),[1],-0.124
same,glycan array binding signal (z-score),[2],0.564
same,glycan array binding signal (z-score),[3],-0.277
same,glycan array binding signal (z-score),[4],-0.217
same,glycan array binding signal (z-score),[5],0.424
same,glycan array binding signal (z-score),[6],-0.006
same,glycan array binding signal (z-score),[7],0.198
same,glycan array binding signal (z-score),[8],-0.555
same,glycan array binding signal (z-score),[9],-0.786
same,glycan array binding signal (z-score),[10],0.399
same,glycan array binding signal (z-score),[11],-0.367
same,glycan array binding signal (z-score),[12],2.85
same,glycan array binding signal (z-score),[13],2.05
same,glycan array binding signal (z-score),Gal(a1-3)Gal(b1-4)GlcNAc,-0.375
same,glycan array binding signal (z-score),[14],2.19
same,glycan array binding signal (z-score),Gal(b1-3)Gal(b1-4)GlcNAc,11.1
same,glycan array binding signal (z-score),Gal(b1-3)GalNAc,4.57
same,glycan array binding signal (z-score),[15],1.71
same,glycan array binding signal (z-score),[16],4.33
same,glycan array binding signal (z-score),[17],1.8
same,glycan array binding signal (z-score),[18],-0.183
same,glycan array binding signal (z-score),[19],1.04
same,glycan array binding signal (z-score),[20],-0.689
same,glycan array binding signal (z-score),[21],-0.558
same,glycan array binding signal (z-score),[22],3.24
same,glycan array binding signal (z-score),[23],0.173
same,glycan array binding signal (z-score),Gal3S(b1-3)GlcNAc,0.121
same,glycan array binding signal (z-score),Gal6S(b1-4)GlcNAc6S,0.127
same,glycan array binding signal (z-score),[24],3.25
same,glycan array binding signal (z-score),GlcA(b1-3)Gal,-0.516
same,glycan array binding signal (z-score),[25],0.799
same,glycan array binding signal (z-score),[26],0.824
same,glycan array binding signal (z-score),[27],-0.371
same,glycan array binding signal (z-score),[28],-0.806
same,glycan array binding signal (z-score),[29],-0.106
same,glycan array binding signal (z-score),Man(a1-3)[Man(a1-6)]Man,-0.318
same,glycan array binding signal (z-score),[30],0.307
same,glycan array binding signal (z-score),[31],0.193
same,glycan array binding signal (z-score),[32],-0.471
same,glycan array binding signal (z-score),[33],0.275
same,glycan array binding signal (z-score),[34],0.197
same,glycan array binding signal (z-score),[35],-0.37
same,glycan array binding signal (z-score),[36],2.06
same,glycan array binding signal (z-score),[37],-0.488
same,glycan array binding signal (z-score),[38],-0.521
same,glycan array binding signal (z-score),[39],0.081
same,glycan array binding signal (z-score),[40],-0.593
